Measured values taken from PubChem BioAssay (NCI).
The panel holds about 83,000 compounds, 20% with a hit somewhere; the sample as a whole holds those more often.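 Growth was measured after 48 h exposure to one concentration of compound in 96-well plates. Values under 10 count as active.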 Values without a mark were called inactive. Calls of active or inactive are those of the source.

System: PC-3 prostate
Experiment: NCI-60 one-dose screen, 48 h (100 = growth as untreated, 0 = no growth, -100 = all killed)
Conditions: 10 µM
Description: Growth inhibition of the PC-3 human tumor cell line is measured as a screen for anti-cancer activity. Cells are grown in 96 well plates and exposed to the test compound for 48 hours. Compounds are tested at a single concentration, which is 10^-5 M for most compounds. The reported endpoint is percent growth (GI% or GIPRCNT), where numbers from 0 - 100% represent growth inhibition, and numbers from -100% - 0 represent cell death. For example, a value of 40 represents 60% growth inhibition. A value of 0 means no net growth occurred over the course of the experiment. A value of -40 indicates 40% of cells at the beginning of the experiment died by the end of the experiment. A value of -100 means all cells are dead at the end of the experiment.
NCI-60 Human Tumor Cell Lines Screen was performed using the standard one-dose NCI protocol, which is described in more detail at https://dtp.cancer.gov/discovery_development/nci-60/default.htm.
Compounds with GIPRCNT values below 10 were considered active. Activity score was based on GIPRCNT using the following formula: […]
Score is 0 for GIPRCNT values of 100 or above, 50 for GIPRCNT values of 0, and 100 for GIPRCNT values of -100.

| Structure (SMILES) | growth |
| --- | --- |
| Cc1cc(N2CCC(N3CCCC3)CC2)nc(/N=C(\N)Nc2ccc(Cl)c(Cl)c2)n1 | 82.6% |
| O=c1cc(-c2ccccc2)oc2c1ccc1ccccc12 | 84% |
| Cc1cc(N)c(S(=O)(=O)O)c(N)c1 | 85.4% |
| Cc1ccc(N)cc1[N+](=O)[O-] | 95.8% |
| Cc1cc(C(O)(c2ccc(Nc3ccccc3)cc2)c2ccc(Nc3ccc(S(=O)(=O)O)cc3)cc2)ccc1N (stereo not given) | 12.1% |
| C#CCSc1nnnn1-c1ccc(Br)c(C)c1 | 99.7% |
| C=C1CC/C=C(\C)C(=O)C[C@@H]2[C@@H]1CC2(C)C | 92.6% |
| Oc1ccccc1-c1nnco1 | 91.8% |
| O=C1Cc2cc(O)ccc2O1 | 107% |
| O=[N+]([O-])c1ccc(/C=C/C=C/c2ccccc2)c(Cl)c1 | 94.1% |
| OC(c1ccccn1)C(O)c1ccccn1 (stereo not given) | 102% |
| Cc1ccccc1N=C(c1ccccc1)C1C(=O)c2ccccc2C1=O | 59.8% |
| CC1(C)/C(=C\CO)C2CCC1C2 (stereo not given) | 95% |
| O=[N+]([O-])c1ccc(Sc2ccncn2)c([N+](=O)[O-])c1 | 71.9% |
| CCOC(=O)C1=C(C)NC(=O)NC1c1cccs1 (stereo not given) | 102% |
| O=[N+]([O-])c1ccccc1N=Nc1ccc(O)cc1O | 97.2% |
| Oc1ccccc1O | 87.4% |
| NC(=S)NN=C1CCCC1 | 89.9% |
| CC[N+](C)(CC)CCO | 102% |
| O=C(O)CCC(=O)OC(C1CO1)C(OC(=O)CCC(=O)O)C1CO1 (stereo not given) | 96.3% |

| Structure (SMILES) | growth |
| --- | --- |
| O=[N+]([O-])c1ccc(O)c(S(=O)(=O)O)c1 | 97.3% |
| Nc1nc(N)c(N=Nc2ccc(C(=O)O)cc2)c(N)n1 | 101% |
| O=C(O)C(c1ccccc1)C(O)c1ccccc1 (stereo not given) | 92.6% |
| COc1cc2nn(-c3ccccc3N)nc2cc1OC | 97.8% |
| CC1CCC(C(=O)O)N1 (stereo not given) | 99.2% |
| CC1(O)CCCCC1O (stereo not given) | 98.4% |
| O=[N+]([O-])c1ccc(Cl)c(S(=O)(=O)O)c1 | 108% |
| Cc1cc2ccccc2c(O)c1C#N | 105% |
| O=C(N/N=C/c1ccccc1O)Nc1nn[nH]n1 | 95.6% |
| COc1cccc(Sc2ccc([N+](=O)[O-])c3no[n+]([O-])c23)c1 | 59.4% |
| CNC(=S)NC(C)(C)C | 89.9% |
| O=C(CCl)Nc1ccc2c(c1)C(=O)c1ccc(NC(=O)CCl)cc1C2=O | -22.1% (active) |
| C=CC(O)CCC (stereo not given) | 90% |
| O=C(/C=C\c1ccc(O)cc1)c1ccccc1 | 90.6% |
| O=C(N/N=C\c1cc(Br)cc(Br)c1O)N/N=C/c1cc(Br)cc(Br)c1O | -1.34% (active) |
| CCOC(=O)CCCS(C)(=O)=O | 87.9% |
| CC(=O)NCc1cc(C)c(C)cc1C | 93.5% |
| COc1cc2c(cc1O)CC[C@@H]1C2CC[C@@]2(C)C1CC[C@@H]2O (stereo not given in full) | 19.7% |
| CC(=Nc1ccccc1)C1=C(O)C(Cc2cccc(F)c2)NC1=O (stereo not given) | 19.2% |
| CCOC(=O)c1cc(/C=C/c2ccc(Cl)cc2Cl)on1 | 44% |
